A selection: hits, their analogues and other compounds. The true share with any hit is near 2.9%.
EPAC1 ag val: validation of human EPAC1 agonists. EPAC1 Rap1b BODIPY-GDP exchange, fluorescence. Potency, µM, hits mostly activators. actives 1% (n = 16,000); note: nearly all actives have a fitted effect of over 70% in size
EPAC2 antag: human EPAC2 antagonism, validation | Potency, µM (highest dose often 112 µM), actives largely listed as inhibitors | Q8WZA2 | actives 1.7% (n = 16,000) | EPAC2 Rap1B BODIPY-GDP exchange, fluorescence; note: nearly all actives have a fitted effect of over 40% in size
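Normalized against a 6.5 mM cAMP agonist control, compounds were tested on 100 nM EPAC2 exchanging Rap1B-bound BODIPY-GDP (250 nM) for 50 uM GDP. Fluorescence drop (ex 480, em 540 nm) was tracked at room temperature over 30 min at 5-min intervals.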
Hits are given with their value; n = inactive; u = inconclusive; ! = repeats disagree. Calls come from the whole dose curve; as a rule, active = well fitted curve in the direction sought with a large enough effect; inconclusive = small, poorly fitted or top-dose-only effect, or another doubt; inactive = no such curve, though single readings can be large; an effect the other way counts as inactive or inconclusive.

SMILES | EPAC1 ag val | EPAC2 antag
CCCCCCCCCCCCCCCC(=O)OC[C@@H](O)[C@H]1OC[C@H](O)[C@H]1O | n | n
N[C@@H](Cc1ccc(O)c(O)c1)C(=O)O | n | n
CCC(C)[C@H]1O[C@]2(C=C[C@@H]1C)C[C@@H]1C[C@@H](C/C=C(\C)[C@@H](O[C@H]3C[C@H](OC)[C@@H](O[C@H]4C[C@H](OC)[C@H](NC(C)=O)[C@H](C)O4)[C@H](C)O3)[C@@H](C)/C=C/C=C3\CO[C@@H]4[C@H](O)C(C)=C[C@@H](C(=O)O1)[C@]34O)O2 (some centres not stated) | n | n
CN[C@@H]1[C@@H](O)[C@@H](O[C@@H]2[C@@H](O)[C@H](O[C@H]3O[C@H](CN)[C@@H](O)[C@H](O)[C@H]3O)[C@@H](N)C[C@H]2NC(=O)C(O)CN)OC[C@]1(C)O (some centres not stated) | n | n
C#C[C@]1(OC(C)=O)CCC2C3CCC4=CC(=O)CCC4C3CC[C@]21C (some centres not stated) | n | 79µM
COc1ccc2[nH]c(-c3ccccc3)c(CCNC(C)=O)c2c1 | n | u
Nc1ncnc2c1nc(Br)n2[C@@H]1O[C@H]2COP(=O)(O)O[C@@H]2[C@@H]1O | u | 1.26µM
CO/N=C(\C(=O)N[C@@H]1C(=O)N2C(C(=O)O)=C(CSC(=O)c3ccco3)CS[C@H]12)c1csc(N)n1 | n | n
COc1cccc2c1C(=O)c1c(O)c3c(c(O)c1C2=O)C[C@@](O)(C(C)=O)C[C@@H]3O[C@H]1C[C@H](N)[C@H](O)[C@H](C)O1 | 112µM! | n
C#CCN(Cc1nc(N2CCOCC2)c2ccc(Cl)cc2n1)Cc1ccco1 | n | 50µM
CO[C@H]1[C@H](NC(=O)c2cccs2)c2ccccc2C12CCN(Cc1cccn1-c1ccccn1)CC2 | n | n
COC(=O)C1CCN(Cc2ccc3c(c2)CN(C(=O)c2cc(-c4ccc(C)o4)[nH]n2)CCO3)CC1 | n | u
COCCC(=O)NCC1Cc2cc(Cl)cc(-c3ccc4[nH]ccc4c3)c2O1 (configuration not stated) | n | n
CC(C)c1c(C(=O)N(C)Cc2cccc3ncccc23)cnn1-c1nccc(-c2ccccc2F)n1 | n | n
CCC1C(=O)NCCN1Cc1ccc2c(c1)CN(Cc1cccc(OC)c1OC)CCO2 (configuration not stated) | n | n
O=C1NC(=O)[C@H]2[C@@H]1[C@@H]1C=C[C@H]2C1 | n | n
NC(=O)OC[C@@H]1[C@H](NC(=O)/C(=N\OCC(=O)O)c2csc(N)n2)C(=O)N1S(=O)(=O)O | n | n
Cc1cc2nc3c(=O)[nH]c(=O)nc-3n(CC(O)C(O)C(O)CO)c2cc1C (configuration not stated) | 35.5µM | n
COC(=O)c1c(OCc2cccnc2)cc(=O)n2c1CCN(Cc1cc3c(cc1Cl)OCO3)CC2 | n | n
C#C[C@@]1(O)CCC2C3CCC4=CC(=O)CCC4C3CC[C@@]21CC (some centres not stated) | n | n
CCC(C)[C@H]1COCCS(=O)(=O)N1Cc1ccc(Cl)cc1Cl (some centres not stated) | n | 28µM
O=C(C[n+]1cccc2cc(Cl)ccc21)c1ccc(Br)cc1 | 112µM | n
C[C@@H](O[C@H]1OCCN(Cc2n[nH]c(=O)[nH]2)[C@@H]1c1ccc(F)cc1)c1cc(C(F)(F)F)cc(C(F)(F)F)c1 | n | 50.1µM
C#C[C@]1(O)CC[C@H]2[C@@H]3CCc4cc(O)ccc4[C@H]3CC[C@@]21C | n | n
Nc1ncnc2c1nc(Br)n2[C@H]1O[C@H]2COP(=O)(O)O[C@H]2[C@@H]1O | 1.12µM | 3.55µM
SMILES | EPAC1 ag val | EPAC2 antag
O=C1OC(c2ccc(O)cc2)(c2ccc(O)cc2)c2ccccc21 | u | 35µM!
CC(=O)[C@]1(O)Cc2c(O)c3c(c(O)c2[C@@H](O[C@H]2C[C@H](N)[C@H](O)[C@H](C)O2)C1)C(=O)c1c(O)cccc1C3=O | 112µM | n
CCCC(=O)OC[C@@H](OC(=O)CCC)[C@@H](OC(=O)CCC)[C@H](Cn1c2nc(=O)[nH]c(=O)c-2nc2cc(C)c(C)cc21)OC(=O)CCC | u | n
[N-]=[N+]=NC[C@H](Cc1ccccc1)N1CC[C@@H](O)CCC1=O | n | n
O=C(O)[C@@H](O)[C@H](O)[C@H](O)[C@@H](O)C(=O)O (tested in a mixture with another compound) | n | n
CC(C)NC(=O)[C@@H]1C[C@@H](Sc2nc3ccccc3[nH]2)CN1C1Cc2ccccc2C1 | n | n
C=C1[C@@H]2CC[C@@H](C2)C1(C)C | n | n
COc1ccc(SC[C@H](Cc2ccccc2)N2CC[C@@H](C)CCC2=O)cc1 | n | 39.8µM
CC(CCc1ccc(O)cc1)N1CCOc2c(O)cc(-c3nc4ccccc4s3)cc2C1 (configuration not stated) | n | n
COc1ccc(C(=O)c2ccccc2)c(O)c1 | n | 40µM!
CCC(C)[C@H]1COCCS(=O)(=O)N1Cc1ccccc1F (some centres not stated) | n | u
CC[C@H]1OC(=O)[C@H](C)C(=O)[C@H](C)[C@@H](O[C@@H]2O[C@H](C)C[C@H](N(C)C)[C@H]2O)[C@](C)(OC)C[C@@H](C)C(=O)[C@H](C)[C@H]2N(CCCCn3cnc(-c4cccnc4)c3)C(=O)O[C@]12C | n | n
CC(=O)[C@]1(O)Cc2c(O)c3c(c(O)c2[C@@H](O[C@H]2C[C@H](N)[C@H](O)[C@H](C)O2)C1)C(=O)c1ccccc1C3=O | 40µM | n
Cc1cnc(C)c(-c2ccc3c(c2)CC(CNC(=O)Cc2c(C)[nH]c4ccccc24)O3)n1 (configuration not stated) | n | n
CC[C@@]1(O)C[C@H](O[C@H]2C[C@H](N(C)C)[C@H](O[C@H]3C[C@H](O)[C@H](O[C@H]4CCC(=O)[C@H](C)O4)[C@H](C)O3)[C@H](C)O2)c2c(cc3c(c2O)C(=O)c2c(O)cccc2C3=O)[C@H]1C(=O)OC | n | n
CC(C)[C@H]1COCCS(=O)(=O)N1Cc1ccc(Cl)cc1 | n | u
COC(=O)c1ccc(-c2cccc3c2OC(CNC(=O)/C=C/c2ccc(OC)c(OC)c2)C3)nc1 (configuration not stated) | n | n
C#C[C@]1(OC(C)=O)CC[C@H]2[C@@H]3CCC4=C[C@@H](OC(C)=O)CC[C@@H]4[C@H]3CC[C@@]21C | 45µM! | u
CO[C@H]1C[C@@H]2CC[C@@H](C)[C@@](O)(O2)C(=O)C(=O)N2CCCC[C@H]2C(=O)O[C@H]([C@H](C)C[C@@H]2CC[C@@H](O)[C@H](OC)C2)CC(=O)[C@H](C)C=C(C)[C@@H](O)[C@@H](OC)C(=O)[C@H](C)C[C@H](C)/C=C/C=CC=C1C | n | u
COc1cc2ccc(=O)oc2cc1O | 100µM! | n
O=C1c2ccccc2C(=O)c2c(O)ccc(O)c21 | n | n
C/C=C1\NC(=O)[C@H]2CSSCC/C=C/[C@H](CC(=O)N[C@H](C(C)C)C(=O)N2)OC(=O)C(C(C)C)NC1=O (some centres not stated) | n | n
COc1ccc(-c2c(-c3ccc4c(c3)OCO4)noc2-c2ccsc2)cn1 | n | u
COc1ccc(C(=O)c2ccc(C)cc2)c(O)c1 | n | u
CN(C)Cc1ccccc1-c1nc(N2CCOCC2)c2ccccc2n1 | n | n
SMILES | EPAC1 ag val | EPAC2 antag
CCCCOCCOCCOCc1cc2c(cc1CCC)OCO2 | n | 50.1µM!
Cc1nc(CC(=O)NCC2Cc3cc(F)cc(-c4ccc(F)c(C)c4)c3O2)cs1 (configuration not stated) | n | n
COc1ccc(C(=O)NCC2Cc3cc(C)cc(-c4cc(C(C)=O)ccc4F)c3O2)c(OC)c1OC (configuration not stated) | n | n
Fc1ccc(N2CCN(Cc3ccc4c(c3)CN(Cc3cccn3-c3cccnc3)CCO4)CC2)cc1 | n | n
CC(NC(=O)c1cc(F)ccc1F)c1nnc2n1CCN(Cc1ccc(-c3ccccc3)cc1)CC2 (configuration not stated) | n | n
CC[C@@]1(O)C(=O)OCc2c1cc1n(c2=O)Cc2cc3c(CN(C)C)c(O)ccc3nc2-1 | 112µM | n
